# PfHsp90 yeast 2: reduces growth (ATP signal) of yeast expressing P. falciparum Hsp90 | S. cerevisiae expressing PfHsp90, BacTiter-Glo ATP, 48 h; yeast lacking PDR1 and PDR3 efflux regulators | inhibition, % at 9.4 µM | hit rate 0.32% among 310,000 | AID 504621;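 active = every replicate shows inhibition above about 80%, whatever the replicate mean, limit read from the data; inconclusive = mean inhibition reaches the set limit but some replicate falls short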
# SKKanGAS inh: SKKanGAS growth inhibition. S. pyogenes SKKanGAS, kanamycin growth, BacTiter-Glo, 6 h. inhibition, % at 7.5 µM. hit rate 1.3% among 300,000;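 active = mean replicate score, as percent of positive control median, at least 50; inconclusive = mean below 50 but one replicate at or above 50; inactive = mean and every replicate below 50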;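 note: strain carries kanamycin resistance gene driven by streptokinase promoter and grows in 40 µg/ml kanamycin; loss of luminescence reflects streptokinase promoter inhibition or plain growth inhibition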
# tim23-1 inh: growth inhibitors of tim23-1 mutant yeast; S. cerevisiae tim23-1 growth, BacTiter-Glo luminescence, 24 h; inhibition, % at 20 µM; hit rate 1.3% among 330,000; AID 463212;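 active = growth inhibition of the mutant yeast at or above 50%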;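 note: temperature-sensitive mutant grown at 25 °C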
# TIM10 inh: inhibits growth of TIM10 yeast strain. S. cerevisiae TIM10 strain growth, BacTiter-Glo luminescence, 24 h. inhibition, % at 10 µM. hit rate 1.4% among 330,000. AID 463195;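 active = inhibition of 40% or more at the single tested concentration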;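 note: wild-type TIM10 isogenic control strain grown at permissive 25 °C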
# NALP3 yeast inh: NALP3 inhibition in yeast; Yeast reconstituted NLRP3/ASC/caspase-1, beta-gal luminescence, 24 h; inhibition, % at 10 µM; hit rate 0.39% among 330,000; AID 2825;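 active = inhibition of 50% or more; inactive = inhibition below 50%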
# tim10-1 inh: tim10-1 yeast growth inhibition | hit rate 2.2% among 330,000 | inhibition, % at 20 µM | S. cerevisiae tim10-1 ts strain growth, BacTiter-Glo, 24 h;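 active = inhibition of at least 40%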;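 note: mutant grown at 25 °C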
# NALP3 confirm: NALP3 inhibition confirmation in yeast; shares compounds with NALP3 yeast inh; yeast expressing human NALP3, luminescence; inhibition, % at 10 µM; hit rate 81% among 1,300; in the data active = inhibition above about 48%
# Casp1 ASC ctr: caspase-1-ASC yeast counter-screen hit; shares compounds with NALP3 yeast inh; yeast expressing Caspase-1-ASC, luminescence counter screen; inhibition, % at 10 µM; hit rate 66% among 1,000
# NALP3 retest: confirmation retest of NALP3 inhibitors in yeast. hit rate 53% among 1,000. AID 488794. yeast expressing human NALP3, luminescence read-out. inhibition, % at 10 µM. shares compounds with NALP3 yeast inh
# Numbers stand for hits; i = inactive; ? = inconclusive; nt = no result given. Hits are enriched below; roughly 4.6% of the tested compounds scored in any of these assays. Cut-off read from the data, not from the text of the source, unless noted: active = inhibition above about 50%; inactive = the rest.
SMILES,PfHsp90 yeast 2,SKKanGAS inh,tim23-1 inh,TIM10 inh,NALP3 yeast inh,tim10-1 inh,NALP3 confirm,Casp1 ASC ctr,NALP3 retest
OC1C(O)C(O)C(O)C(O)C1O (centres undefined),i,i,i,i,i,i,nt,nt,nt
COc1cccc2cc(CC(=O)c3ccc(C)cc3C)c(=O)oc12,i,i,i,i,i,i,nt,nt,nt
Nc1cc(N2CCCCC2)c([N+](=O)[O-])cc1Cl,i,i,i,i,51,i,i,nt,nt
COc1ccccc1-c1nc2cc3ccccc3cc2nc1-c1ccccc1,i,i,i,i,i,i,nt,nt,nt
O=S(=O)(c1ccc(Cl)s1)N1CCN(CCc2ccccc2)CC1,i,i,i,i,60,i,76,63,53
NC(=O)CN1CCN(Cc2ccc3c(c2)OCO3)CC1,i,i,i,i,i,i,nt,nt,nt
CC(=O)c1ccc(N(C(=O)c2csnn2)C(C(=O)NC(C)(C)C)c2cccs2)cc1 (centres undefined),i,i,i,i,i,i,nt,nt,nt
Cn1c(=NC(=O)COc2ccccc2)sc2ccccc21,i,i,i,i,59.8,i,i,nt,nt
O/N=C(/c1ccc(F)cc1)C1CC1c1c(F)cccc1Cl (centres undefined),i,i,i,i,i,i,nt,nt,nt
CC(=O)Oc1ccccc1C(=O)Nc1ccccc1,i,i,i,i,52.1,i,68.3,i,i
O=C(O)CSc1nnc(COc2ccc(Br)cc2)n1-c1ccccc1,i,i,i,i,i,i,nt,nt,nt
O=C(NC1CC1)c1c(O)c2ccccc2[nH]c1=O,i,i,i,i,69,i,75,i,i
CCN(CC)S(=O)(=O)c1ccc(C(=O)Nc2cc(C)cc(C)c2)cc1,i,i,i,i,51,i,52,i,i
Clc1ccc(COn2c(-c3ccccc3)nc3ccccc32)cc1,i,i,i,i,i,i,nt,nt,nt
COc1ccc(N=C2S/C(=C\c3ccc(N4CCOCC4)o3)C(=O)N2CCc2c[nH]c3ccccc23)cc1,i,59.5,i,i,57.2,i,53.5,nt,nt
Cc1cccc(NC(=O)c2ccccc2O)c1C,i,i,i,i,57,i,57,52,59
Clc1ccccc1N=C1NN=C(c2cccs2)CS1,nt,i,i,i,51.7,i,70.8,59.5,i
O=S(=O)(Oc1ccc(Cl)cc1)c1cccc2cccnc12,nt,i,i,i,58.5,i,54.0,71.5,60.6
Cc1ccccc1C(=O)NNC(=S)NC(=O)c1ccccc1,i,i,i,i,i,i,nt,nt,nt
O=C(COc1ccc(Br)cc1Br)NC1CCCC1,i,i,i,i,62,i,56,53,i
Cc1ccc(N2C(=O)C3N=NN(CC(=O)N4N=C(c5ccccc5)CC4c4ccccc4)C3C2=O)cc1 (centres undefined),i,i,i,i,65,i,61,i,i
O=[N+]([O-])c1cccnc1S(=O)(=O)c1ccccc1,i,i,i,i,58,i,63,50,i
CC(C)NC(=O)c1ccc(-n2c(=S)[nH]c3ccccc3c2=O)cc1,nt,i,i,i,i,i,nt,nt,nt
CCOC(=O)C1CCN(C2CC(=O)N(c3ccc(OCC)cc3)C2=O)CC1 (centres undefined),i,i,i,i,i,i,nt,nt,nt
C=CCNC(=S)N/N=C/c1ccc(N(CC)Cc2ccccc2)cc1,i,i,i,i,i,i,nt,nt,nt
O=C(Nc1ccc(OCC(F)(F)C(F)F)c(C(F)(F)F)c1)c1ccccc1,i,i,i,i,i,i,nt,nt,nt
O=S(=O)(NC1CC2CCC1C2)c1ccc2c(c1)OCCO2 (centres undefined),i,i,i,i,i,i,nt,nt,nt
CCCSc1nnc(Sc2nnnn2-c2ccccc2)s1,i,i,i,i,58,i,66,60,i
O=C(CNC(=O)c1ccccc1Br)N/N=C\c1cc([N+](=O)[O-])cc(Br)c1O,i,58.7,i,i,50.8,i,i,i,i
Nc1nc2ccccc2cc1S(=O)(=O)c1ccccc1,nt,i,i,i,83.3,i,86.8,nt,nt
